{
  "source": "PubChem BioAssay AID2158",
  "about": "(National Center for Advancing Translational Sciences (NCATS), 2009)",
  "note": "Records with an inconclusive call do not appear. Active and inactive are the calls of the source. Calls follow the shape of the dose curve; as a rule, active = well fitted inhibition curve with a large enough effect; inconclusive = small, poorly fitted or top-dose-only effect; inactive = no such curve, though single readings can be large or run the other way. Potency is read from the fitted curve at half-maximal effect.",
  "data": [
    {"target": "Cruzipain (Trypanosoma cruzi) (UniProt P25779)", "sequence (P25779 123-467 limits assumed)": "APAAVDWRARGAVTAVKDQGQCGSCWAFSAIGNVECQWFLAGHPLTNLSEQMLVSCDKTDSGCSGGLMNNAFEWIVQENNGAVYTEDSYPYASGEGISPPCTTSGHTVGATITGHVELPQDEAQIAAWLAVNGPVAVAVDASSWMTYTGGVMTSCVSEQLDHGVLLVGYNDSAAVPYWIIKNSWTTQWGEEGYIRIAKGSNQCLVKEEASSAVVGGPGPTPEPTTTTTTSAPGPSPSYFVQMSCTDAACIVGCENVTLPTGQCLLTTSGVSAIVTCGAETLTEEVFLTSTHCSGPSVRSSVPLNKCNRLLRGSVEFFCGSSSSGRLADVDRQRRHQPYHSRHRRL", "test": "Confirmation qHTS Assay for Inhibitors of Cruzain; also: nearly all actives have a fitted effect of over 40% in size;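 as to activity change, negative = inhibition: plate controls were uninhibited enzyme control for no effect and buffer wells lacking enzyme for full effect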", "conditions": "purified cruzain, Z-FR-AMC fluorescence, 0.01% Triton", "procedure,_shortened": "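Reaction progress from the 60 s rise in AMC fluorescence (ex 360, em 450 nm) after adding 2 uM Z-FR-AMC. Before this, 1.5 nM cruzain sat 15 min at room temperature with compound in pH 5.5 acetate buffer with 5 mM DTT and 0.01% Triton X-100.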", "values": [
      {"compound": "O=C(CNC(=O)C1CCCCC1)OCC(=O)c1ccc(Br)cc1", "Potency": "2.24 µM (active)"},
      {"compound": "O=C(N/N=C\\c1ccccc1O)c1ccccc1O", "activity change, negative = inhibition": "-9.61% (inactive)"},
      {"compound": "CCCCNC(=O)Cn1c(SCc2cccc(C)c2)nc2ccncc21", "activity change, negative = inhibition": "-22.6% (inactive)"},
      {"compound": "O=C(Cc1nnc(CNC(=O)c2ccccc2)s1)Nc1ccc(C(F)(F)F)cc1Cl", "activity change, negative = inhibition": "-3.96% (inactive)"},
      {"compound": "Cc1ccccc1Nc1nc(C#N)nc(NC2CCCC2)n1", "Potency": "0.708 µM (active)"},
      {"compound": "CC(C)(C)c1ccc(OCCn2c(CCNC(=O)C3CCCCC3)nc3ccccc32)cc1", "Potency": "6.31 µM (active)"},
      {"compound": "CCOc1cccc(-c2nn3c(-c4cc(C)[nH]n4)nnc3s2)c1", "activity change, negative = inhibition": "-3.99% (inactive)"},
      {"compound": "O=C(CNC(=O)c1ccccc1Cl)OC(C(=O)Nc1cc(C(F)(F)F)ccc1Cl)c1ccccc1", "note": "(stereo not drawn)", "Potency": "8.91 µM (active)"},
      {"compound": "Cc1ccc(S(=O)(=O)NC(N)=NCCC[C@@H](N)C(=O)Nc2cc(C(F)(F)F)ccc2Cl)cc1", "activity change, negative = inhibition": "-17.2% (inactive)"},
      {"compound": "CCc1ccc(NC(=O)Cn2c(SCc3ccc(C)cc3)nc3ccncc32)cc1", "activity change, negative = inhibition": "-7.51% (inactive)"},
      {"compound": "CC(C)(C)c1ccc(S(=O)(=O)c2cnc(SCC(=O)Nc3ccc(F)c(Cl)c3)[nH]c2=O)cc1", "Potency": "3.98 µM (active)"},
      {"compound": "Cc1ccccc1OCC(=O)NCC(=O)OCC(=O)c1ccc(F)cc1", "activity change, negative = inhibition": "-14.6% (inactive)"},
      {"compound": "COc1ccc(-c2nn3c(-c4cc(C)[nH]n4)nnc3s2)cc1", "activity change, negative = inhibition": "-13.7% (inactive)"},
      {"compound": "O=C(NCc1nnc(-c2cc3ccccc3[nH]2)s1)c1ccccc1", "activity change, negative = inhibition": "1% (inactive)"},
      {"compound": "O=C(CSc1nnc(-c2ccco2)c(-c2ccco2)n1)Nc1ccccc1", "Potency": "12.6 µM (active)"},
      {"compound": "O=C(NCCc1nc2ccccc2n1CCOc1ccc(Cl)cc1)C1CCCCC1", "Potency": "0.158 µM (active)"},
      {"compound": "CN(C)c1ccc(-c2nn3c(-c4cc(-c5ccccc5)n[nH]4)nnc3s2)cc1", "activity change, negative = inhibition": "-5.13% (inactive)"},
      {"compound": "CCc1ccc2[nH]c(=O)c(CN(Cc3ccccc3)Cc3nnnn3C(C)(C)C)cc2c1", "activity change, negative = inhibition": "-22.1% (inactive)"},
      {"compound": "O=C(CNC(=O)C1CCCC1)OC(C(=O)Nc1cc(C(F)(F)F)ccc1Cl)c1ccccc1", "note": "(stereo not drawn)", "Potency": "7.94 µM (active)"},
      {"compound": "CC1CCCN(c2ccc(C(=O)OCC(=O)N3c4ccccc4Sc4ccccc43)cc2[N+](=O)[O-])C1", "note": "(stereo not drawn)", "activity change, negative = inhibition": "-7.68% (inactive)"},
      {"compound": "COc1ccc2cc3cc(C(=O)NCCCN4CCOCC4)oc3nc2c1", "activity change, negative = inhibition": "-114% (inactive)"},
      {"compound": "Cn1nc(-c2ccncc2)nc2c(=O)n(C)c(=O)nc1-2", "Potency": "0.891 µM (active)"},
      {"compound": "CCn1cnc2c(NCCc3cccnc3)nc(C#N)nc21", "Potency": "10 µM (active)"}
    ]}
  ]
}
